The sample as a whole holds a higher share of hits than the screen did.
HT1080 IDH1KD tx = HT-1080 IDH1 knockdown cell toxicity (counter line). Potency, µM (series often up to 46.1 µM), usual class: cytotoxic. 360,000 compounds, 2% hits. HT-1080 IDH1 knockdown viability, ATP luminescence, 48 h
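IDH1KD HT-1080 cells, 750/well, RPMI + 5% FBS; compound pinned after 2 h settling; 48 h, 37 °C; CellTiter-Glo luminescence; % activity normalised to DMSO and no-cell wells; curves fitted, classed by r2 and efficacy.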
DT40 TDP1 no CPT = qHTS for Inhibitors of human tyrosyl-DNA phosphodiesterase 1 (TDP1): qHTS in cells in absence of CPT. 420,000 compounds, 15% hits. Potency, µM (top dose mostly 46.2 µM), usual class: inhibitors. DT40 Tdp1-/- hTDP1 cells, no CPT, ATP luminescence, 48 h; also: nearly all actives have a fitted effect of over 55% in size
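No-CPT arm: Tdp1-/-;hTDP1 DT40 cells (400/well) plus compounds, incubated ≥48 hr at 37 °C. Readout CellTiter-Glo luminescence.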
HT1080-NT tox = kills 2HG-producing HT-1080-NT fibrosarcoma cells; 360,000 compounds, 1.6% hits; HT-1080-NT fibrosarcoma viability, CellTiter-Glo ATP luminescence, 48 h; AID 686970; Potency, µM (series often up to 46.1 µM), hits mostly cytotoxic;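 also: NT is the 2HG producing partner of a matched IDH1 knockdown line; nearly all actives have a fitted effect of over 55% in size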
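Read-out is CellTiter-Glo luminescence after 10 minutes at room temperature, following 48 hours' compound treatment of HT-1080-NT cells (750 cells/well, RPMI, 5% FBS, 37 degrees C).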
12-LOX inh = ALOX12 (human) lipoxygenase inhibition. 580,000 compounds, 1.1% hits. purified 12hLO, xylenol orange hydroperoxide absorbance. Potency, µM (doses to about 108 µM), hits mostly inhibitors. P18054
Target sequence (P18054 whole entry, looked up): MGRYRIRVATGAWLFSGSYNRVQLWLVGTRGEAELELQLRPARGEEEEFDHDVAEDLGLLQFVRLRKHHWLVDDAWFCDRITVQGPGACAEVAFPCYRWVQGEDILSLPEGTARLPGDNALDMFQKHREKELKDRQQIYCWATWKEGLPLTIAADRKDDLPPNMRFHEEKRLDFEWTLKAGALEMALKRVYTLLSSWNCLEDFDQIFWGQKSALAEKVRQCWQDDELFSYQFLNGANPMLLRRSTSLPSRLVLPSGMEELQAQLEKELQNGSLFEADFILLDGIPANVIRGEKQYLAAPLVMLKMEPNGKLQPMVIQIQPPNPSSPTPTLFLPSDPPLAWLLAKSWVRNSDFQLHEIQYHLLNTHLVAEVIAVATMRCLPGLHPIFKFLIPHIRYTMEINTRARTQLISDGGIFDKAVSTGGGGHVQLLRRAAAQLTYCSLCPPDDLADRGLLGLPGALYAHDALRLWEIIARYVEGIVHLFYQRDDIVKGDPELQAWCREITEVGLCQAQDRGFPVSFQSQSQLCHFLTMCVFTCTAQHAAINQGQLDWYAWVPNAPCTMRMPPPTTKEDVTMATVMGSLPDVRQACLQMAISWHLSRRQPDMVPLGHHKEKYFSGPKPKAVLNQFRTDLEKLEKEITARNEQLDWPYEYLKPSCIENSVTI
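Purified human 12hLO at 150 nM in 25 mM Hepes, 0.01% Triton X-100, pH 7.0, preincubated 15 min at room temperature with compound. Reaction started with 40 uM arachidonic acid, 30 min at room temperature. Hydroperoxide measured by Fe-xylenol orange, 573/405 nm absorbance ratio.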
IL1B secr inh = inflammasome signaling inhibition, IL-1 beta readout | activity change, % at 57.5 µM | AID 743279 | 360,000 compounds, 4.7% hits | THP-1 LPS/ATP IL-1B secretion, AlphaLISA, 16 h; active compounds read low; in the data active = activity change below about -50%; inconclusive = mostly about -30% to -49%
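THP-1 cells pretreated 1 hr with compounds (up to 57.5 uM final), then stimulated with LPS (250 ng/mL final) plus ATP (1.25 mM final); secreted IL-1B measured by AlphaLISA after 16 hr, decreased signal indicating inhibition.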
DT40 TDP1 CPT = DT40-hTDP1 cell growth loss with CPT; Potency, µM (highest dose often 46.2 µM), actives largely listed as inhibitors; chicken DT40 Tdp1-/-;hTDP1 cells + 20 nM CPT, ATP luminescence, 48 h; 420,000 compounds, 12% hits; also: nearly all actives have a fitted effect of over 55% in size
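Cell growth measured by CellTiter-Glo luminescence after a minimum 48 h, 37 C compound exposure with 20 nM CPT in Tdp1-knockout DT40 cells stably expressing hTDP1, seeded 400/well; qHTS titration format.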
Hits are given with their value; - = inactive; ? = inconclusive; . = no result given. Unless noted, calls follow the shape of the dose curve; as a rule, active = well fitted curve in the direction sought with a large enough effect; inconclusive = small, poorly fitted or top-dose-only effect, or another doubt; inactive = no such curve, though single readings can be large; an effect the other way counts as inactive or inconclusive.

SMILES	HT1080 IDH1KD tx	DT40 TDP1 no CPT	HT1080-NT tox	12-LOX inh	IL1B secr inh	DT40 TDP1 CPT
Cc1cccc(N2CCN(C(=O)CCCn3ncn4c(cc5occc54)c3=O)CC2)c1C	.	25.9µM	.	-	.	?
Cc1nc(NC(=O)CSc2nc3ccccc3s2)sc1C(=O)N(C)C	-	?	-	39.8µM	-	-
CC(C)n1cnc2c(NCc3ccccc3)cc(N[C@H](C)CO)cc21	23µM	4.6µM	23µM	.	-	2.3µM
CCN1c2cc(C(=O)N3CCN(c4ccc(C)cc4)CC3)ccc2C(=O)N2CCCCC21 (stereo not drawn)	.	.	.	-	.	.
COCc1nc(-c2ccc(OC3CCN(C(=O)Cc4c[nH]c5ccccc45)C3)cc2)no1 (stereo not drawn)	.	.	.	-	.	.
CCOC(=O)c1ccc(NC(=O)COc2ccccc2CNCCc2ccccc2)cc1	?	?	?	?	-88	?
Cn1nc(C(=O)NCCc2cccs2)c2ccccc2c1=O	.	.	.	-	.	.
O=C(Nc1cc(S(=O)(=O)N2CCOCC2)ccc1Cl)c1cc2ccccc2o1	-	?	-	-	-75	?
c1csc(-c2cc3ccccn3c2)c1	.	.	.	-	.	.
CCS(=O)(=O)N1Cc2cc(C(=O)NCC3CC3)nc(-c3cccc(-c4cccnc4)c3)c2[C@@H]1CCO	?	25.9µM	?	-	-	?
Cc1cc(C)cc(NC(=O)C2CCCN2S(=O)(=O)c2cccc3nsnc23)c1 (stereo not drawn)	.	?	.	-	.	?
CC(C)Cn1c(N)c(C(=O)COC(=O)c2c(F)cccc2F)c(=O)n(C)c1=O	-	-	-	-	-	-
O=C(CSc1nc(-c2ccco2)cc(C(F)(F)F)n1)N1CCCCCC1	.	.	.	-	.	.
CCOCCOC(=O)c1[nH]c2c(c1C)C(=O)CC(c1cccs1)C2 (stereo not drawn)	0.46µM	0.82µM	0.46µM	-	-	1µM
Cc1cc(N2CCOCC2)nc2ccc(NC(=S)NCc3ccc4c(c3)OCO4)cc12	-	18.4µM	-	-	-	?
Cc1ccc(S(=O)(=O)N2CCOCC2)cc1C(=O)N(Cc1ccco1)C1CCS(=O)(=O)C1 (stereo not drawn)	.	.	.	-	.	.
Cc1ccc(/C(COc2ccc3c(C)c(Cc4ccccc4)c(=O)oc3c2C)=N\O)cc1	.	.	.	-	.	.
CC(=O)Nc1ccc(NC(=O)c2cc(-c3cc(F)ccc3OCC3CCCO3)n[nH]2)cc1 (stereo not drawn)	?	?	-	-	-	?
COc1ccc(C(=O)CC(=O)C(=O)Nc2ccc(Cl)cc2)cc1	?	20.6µM	-	-	-	?
O=C(c1ccc2cc[nH]c2c1)N1CCC2(CC1)CC(O)CCO2 (stereo not drawn)	.	.	.	-	.	.
Cn1c(=O)c2c(nc(NCc3ccco3)n2Cc2ccccc2Br)n(C)c1=O	.	.	.	-	.	.
CCOC(=O)c1cc(-c2csc(COc3ccccc3Cl)n2)on1	-	16.4µM	-	-	-	20.6µM
O=C(Nc1cccc(NC(=O)c2ccc(-c3cccc(Br)c3)o2)c1)c1ccco1	?	11µM	-	-	-59	16µM
COc1ccc(S(=O)(=O)N(C)CC(=O)Nc2ccccc2C(F)(F)F)cc1Cl	-	-	-	-	-	?
Cc1ccc(NC(=O)c2ccccc2NS(=O)(=O)c2ccc(Cl)s2)cc1	?	14.6µM	20.6µM	?	-	23.1µM
SMILES	HT1080 IDH1KD tx	DT40 TDP1 no CPT	HT1080-NT tox	12-LOX inh	IL1B secr inh	DT40 TDP1 CPT
O=C(/C=C/c1ccc(Br)o1)NC(c1ccccc1)c1ccccc1	-	?	-	?	?	9.2µM
O=C(NCc1cccs1)c1nc2c(nnn2Cc2ccccc2Cl)c(=O)[nH]1	3.3µM	2.6µM	4.6µM	-	-	4.1µM
CCN(CC)c1ccc(N=Cc2c(C)[nH]c3ccccc23)cc1	?	9.2µM	?	?	-	6.5µM
CC1CCCC(NC(=O)C2N(CCCN3CCCC3)C(=O)C3C(C(=O)Nc4cccc(Cl)c4)C4C=CC32O4)C1C (stereo not drawn)	-	?	-	-	-57	-
Cc1ccc(OCC(O)Cn2nnc(-c3cccnc3)n2)c(C)c1 (stereo not drawn)	.	.	.	-	.	.
COc1ccccc1CCn1cnc(-c2ccc(Cl)cc2)c1CC(C)C	.	.	.	-	.	.
Cc1ccc(NCC(=O)N2CCN(S(=O)(=O)c3ccc4ccccc4c3)CC2)cc1F	.	.	.	-	.	.
O=C1c2ccccc2NC(c2ccccc2)N1Cc1ccco1 (stereo not drawn)	-	-	-	?	-	-
COc1ccc(C(=O)N[C@@H]2CCC[C@@H]2C(=O)NCc2ccccn2)cc1	.	.	.	-	.	.
COc1ccc(NC(=O)C2CCN(S(=O)(=O)c3ccc(N4CCCC4=O)cc3)CC2)c(OC)c1	-	-	-	-	-	?
CCOC(=O)N1CCC(NC(=O)C(C)n2nc(C)c3sc4ccccc4c3c2=O)CC1 (stereo not drawn)	.	.	.	-	.	.
c1ccc(-c2nc3nc4ccccc4nc3n2CC2CCCO2)cc1 (stereo not drawn)	-	15µM	-	-	-	?
Cc1ccccc1OCCn1c(CCNC(=O)C2CCCCC2)nc2ccccc21	.	17.8µM	.	-	.	?
CCOC(=O)C1=C(COC(=O)COc2ccc(C(C)=O)cc2)NC(=O)NC1C (stereo not drawn)	-	-	-	-	-	-
CCN(CC)C(=O)COc1ccc2oc(C)c(C(=O)OC(C)C)c2c1	-	16µM	-	-	-	?
Cc1cc(C)n(-c2nnc(Nc3ccc(C)c(Cl)c3)c3ccccc23)n1	.	8.2µM	.	-	.	?
O=C(/C=C/c1ccc(Cl)cc1)c1ccc(Oc2ccccc2)cc1	.	.	.	-	.	.
COC(=O)CCn1c(C)cc(C(=O)COc2ccccc2C(N)=O)c1C	?	23µM	-	-	-99	21µM
Cc1cccc(Nc2nnc(SCC(=O)NC3CCCc4ccccc43)s2)c1C (stereo not drawn)	-	8.2µM	-	-	?	15µM
CCc1nc2c(NC(=O)Nc3cccc(C(=O)OC)c3)cccn2n1	.	.	.	71µM	.	.
O=C(N/N=C/c1cccnc1)c1ccccc1OCc1cccc(Br)c1	-	?	-	-	-	?
NC(c1ccccc1)c1csc(NC(=O)Nc2ccc(OC(F)(F)F)cc2)n1 (stereo not drawn)	18.4µM	-	?	?	-	23.1µM
CC(=O)N1Cc2cc(C(=O)NCC(F)(F)F)nc(-c3cccc(-c4cccnc4)c3)c2[C@H]1CCO	-	-	-	-	-	-
COc1ccc(CC(N)c2csc(NC(=O)Nc3ccc(OC)cc3)n2)cc1 (stereo not drawn)	?	16µM	23µM	-	-50	21µM
Cc1cc(Nc2ccc3c(c2)OCCO3)c2cc(Cl)ccc2n1	-	14.6µM	-	-	-115.7	?
SMILES	HT1080 IDH1KD tx	DT40 TDP1 no CPT	HT1080-NT tox	12-LOX inh	IL1B secr inh	DT40 TDP1 CPT
CCCc1cc(C(=O)N2CCCC(N3CCN(c4ccccc4F)CC3)C2)n(C)n1 (stereo not drawn)	-	?	-	-	-	?
CN(C)c1ccc(-c2noc([C@@H]3CCCN3Cc3nc4ccccc4n3C)n2)cn1	.	.	.	-	.	.
CCOC(=O)CC1C(=O)NCCN1C(=O)Nc1ccccc1 (stereo not drawn)	-	-	-	-	-	-
Oc1ccccc1CN1CC(CNc2cccnc2)C2(C1)CN(c1ccccc1)C2 (stereo not drawn)	.	.	.	-	.	.
Cc1nc(-c2ccc(S(=O)(=O)N3CCN(c4ccc(F)cc4)CC3)cc2)co1	.	?	.	-	.	?
O=C(c1ccc2c(c1)N(Cc1ccc(F)cc1)C(=O)c1ccccc1S2(=O)=O)N1CCCCC1	.	?	.	-	.	?

Source: PubChem BioAssay (National Center for Advancing Translational Sciences (NCATS))
